The assay is described as follows: NCI Yeast Anticancer Drug Screen. Data for the rad14 strain (AID 159).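 Further: 0% = growth of vehicle-treated control cultures.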 Particulars: S. cerevisiae rad14 strain growth inhibition, hits give high values. As for the experimental part:
Growth inhibition of yeast strains with defined genetic alterations is measured as a screen for potential anti-cancer activity. Selected strains with alterations in DNA damage repair or cell cycle control were exposed to compounds and growth inhibition was measured relative to vehicle treated controls. The strain used in this assay is rad14

About 79,000 compounds went through this panel and 15% of them were active in at least one assay; those are over-represented in the sample as a whole. The source made the active and inactive calls. No stated cut-off is given here; in the data, active means growth inhibition above about 70%; inactive means the rest.

Regarding `COC(=O)C(F)C(Br)C(=O)OC` (stereo not given), the growth inhibition was 5% (inactive) (at 1.2 µM); 67% (inactive) (at 3.7 µM); 93% (active) (at 11.0 µM); 97% (active) (at 33.0 µM); 96% (active) (at 100.0 µM).
Taken in the same sequence, the figures for `O=C1c2ccc3ccccc3c2CCC1N1CCCCC1` (stereo not given) were 14% (inactive), 33% (inactive), 50% (inactive), 97% (active) and 98% (active).
Taken in the same sequence, the figures for `CS(=O)(=O)OCCN(CCOS(C)(=O)=O)c1ccc(C=O)cc1` were 22% (inactive), 36% (inactive), 63% (inactive), 82% (active) and 91% (active).
Taken in the same sequence, the figures for `Cc1ccc2c(c1)C1(C)c3cc(C)ccc3SP1S2` (stereo not given) were 0% (inactive), -10% (inactive), -23% (inactive), 15% (inactive) and 29% (inactive).
On to `CNC(=O)ON(C(C)=O)C(=O)NC`, for which the growth inhibition was -47% (inactive) (at 1.2 µM); -35% (inactive) (at 3.7 µM); -48% (inactive) (at 11.0 µM); -47% (inactive) (at 33.0 µM); -47% (inactive) (at 100.0 µM).
On to `C[C@]12CC[C@H](O)CC1=CC[C@@H]1[C@@H]2CC[C@]2(C)C(=O)CC[C@@H]12`, for which the growth inhibition (at 1.2 µM) is -57% (inactive); the growth inhibition (at 3.7 µM) was -52% (inactive); the growth inhibition (at 11.0 µM) is -39% (inactive); the growth inhibition (at 33.0 µM) is 77% (active); the growth inhibition (at 100.0 µM) is 96% (active).
Taken in the same sequence, the figures for `COc1cc2ccccc2c2cc([N+](=O)[O-])oc12` were 91% (active), 93% (active), 95% (active), 94% (active) and 93% (active).
Taken in the same sequence, the figures for `NCCc1ccc(OCc2ccccc2)c(OCc2ccccc2)c1` were -27% (inactive), -21% (inactive), -3% (inactive), 94% (active) and 97% (active).

The values are drawn from PubChem BioAssay (NCI).
